A selection: hits, their analogues and other compounds. The true share with any hit is near 5.7%.
DAX1 inh-1 = DAX1 (NR0B1) inhibitors, primary screen, cell-based, HEK293, Gal4-DAX1, luciferase luminescence. Nuclear receptor subfamily 0 group B member 1 (Homo sapiens), P51843. HEK293 Gal4-DAX1 luciferase reporter. inhibition, % at 6.75 µM. 340,000 tested, 0.99% active. AID 504766, 2011;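 active = inhibition above the mean over all tested compounds plus 3 SD, cut at about 4.2% in these data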;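 note: 0% = DAX1-transfected cells with DMSO and 100% = empty-vector control cells with DMSO; inhibition shows as a rise in luminescence from relieved DAX1 repression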
DAX1 inh-2 = DAX1 (NR0B1) inhibitors on StAR promoter, primary screen, cell-based, luminescence, SF-1 (NR5A1), full-length DAX-1; HEK293T StAR-luciferase reporter, SF-1/DAX-1 repression relief; inhibition, % at 6.8 µM; 370,000 tested, 1.1% active; AID 652010, 2013;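 active = inhibition above the mean over all tested compounds plus 3 SD, cut at about 3.6% in these data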;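 note: 0% = DAX-1 cells with DMSO and 100% = cells lacking DAX-1 with DMSO; higher inhibition means more luminescence from relief of DAX-1 repression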
hgDAF-12 ag = H. glycines DAF-12 receptor agonists, primary screen, cell-based, luminescence, HEK293, GAL4 fusion, UAS-luciferase; 370,000 tested, 1.8% active; AID 687014, 2013; activation, % at 6.8 µM; Nuclear hormone receptor DAF-12 (Heterodera glycines), GAL4 fusion; HEK293 GAL4-hgDAF12 UAS-luciferase reporter, agonist luminescence; normalized to butyrate control;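 active = activation above a cutoff set at the mean of all screened compounds plus 3 SD, cut at about 10% in these data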;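 note: 0% = DMSO wells and 100% = sodium butyrate wells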
hcDAF12 agonist = H. contortus DAF-12 nuclear receptor activators, primary screen, cell-based, luminescence, HEK293, lit1-tk-luc reporter; 370,000 tested, 1.4% active; AID 652067, 2013; HEK293 hcDAF-12 lit1-tk-luc reporter; 0% DMSO, 100% Δ7-dafachronic acid; activation, % at 6.8 µM;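 active = activation above the mean of all tested compounds plus 3 SD, cut at about 5.5% in these data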;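 note: 100% = response to 3 µM Δ7-dafachronic acid high control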
ssDAF-12 act = S. stercoralis DAF-12 nuclear receptor activators, primary screen, cell-based, luminescence, HEK293, GRIP1 co-expression, lit1-tk-luc; 370,000 tested, 1% active; Nuclear hormone receptor DAF-12 (Strongyloides stercoralis); AID 652126, 2013; activation, % at 6.8 µM; HEK293 ssDAF-12/GRIP1 lit1-tk-luc reporter; % of 3 µM dafachronic acid response;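 active = activation above the mean over all tested compounds plus 3 SD, cut at about 0.9% in these data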;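 note: 0% = DMSO-only wells and 100% = 3 µM delta7-dafachronic acid wells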
AHR activator = AHR activators, primary screen, cell-based, luminescence, luciferase reporter, human; 320,000 tested, 2.5% active; Aryl hydrocarbon receptor (Homo sapiens), P35869; activation, % at 5 µM; AHR-responsive luciferase reporter cells; in the data active = activation above about 47%;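 note: 0% = vehicle wells and 100% = reference agonist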
LXRb hcDAF ctr = LXR agonists, Gal4 luciferase reporter, confirmation, counter-screen for hcDAF-12 agonist project, cell-based, luminescence, HEK293, H. contortus campaign; shares compounds with hcDAF12 agonist; HEK293 Gal4-LXR tk-luc reporter, 24 h; normalized: DMSO 0%, positive control 100%; activation, % at 6.8 µM; 3,400 tested, under 10 active;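 active = mean percent activation of the reporter above a cutoff set as the average over tested compounds plus their standard deviation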
Target sequence (P55055 whole entry, looked up, the tested form may be a part): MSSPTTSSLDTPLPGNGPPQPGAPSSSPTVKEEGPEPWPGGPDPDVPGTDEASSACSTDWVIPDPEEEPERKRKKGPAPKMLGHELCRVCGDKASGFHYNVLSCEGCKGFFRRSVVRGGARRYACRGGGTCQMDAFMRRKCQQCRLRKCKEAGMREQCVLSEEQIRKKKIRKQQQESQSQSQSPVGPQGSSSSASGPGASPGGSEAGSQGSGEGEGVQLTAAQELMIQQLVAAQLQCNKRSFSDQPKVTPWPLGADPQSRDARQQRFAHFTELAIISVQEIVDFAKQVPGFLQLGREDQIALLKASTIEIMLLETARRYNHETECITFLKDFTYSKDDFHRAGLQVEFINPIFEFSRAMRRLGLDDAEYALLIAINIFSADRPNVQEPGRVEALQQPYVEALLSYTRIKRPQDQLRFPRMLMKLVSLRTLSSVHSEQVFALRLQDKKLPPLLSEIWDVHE
hcDAF12 conf = H. contortus DAF-12 receptor agonists, confirmation, cell-based, luminescence, HEK293, lit1-tk-luc, triplicate; shares compounds with hcDAF12 agonist; HEK293 hcDAF-12 lit1-tk-luc reporter; % of Δ7-dafachronic acid response; activation, % at 6.8 µM; 3,400 tested, 61% active;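 active = mean activation across triplicate tests above the threshold derived from the earlier primary screen, cut at about 5.5% in these data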;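 note: 0% = DMSO only wells and 100% = 3 µM Δ7-dafachronic acid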
* marks the source's active call; other numbers are inactive results.

What do the screens show for `CC(=O)Oc1ccc(Cl)cc1/C=C/c1ccc2ccccc2n1`?
DAX1 inh-1: 1; DAX1 inh-2: 2; hgDAF-12 ag: 11*; hcDAF12 agonist: 8.4*; ssDAF-12 act: 1; AHR activator: 71*; LXRb hcDAF ctr: 1; hcDAF12 conf: 6.2*

How did CC12CCC(=O)N1C(C(=O)N1CCN(S(=O)(=O)c3cccc(Cl)c3)CC1)CS2 (stereo not drawn) do in these assays?
DAX1 inh-1: 1; DAX1 inh-2: 0; hgDAF-12 ag: 1; hcDAF12 agonist: -2; ssDAF-12 act: -1; AHR activator: 1

How did Cc1nc2cc(NC(=O)CCS(=O)(=O)c3ccccc3)ccc2s1 do in these assays?
DAX1 inh-1: 4; DAX1 inh-2: 4.0*; hgDAF-12 ag: 12*; hcDAF12 agonist: 7.8*; ssDAF-12 act: 0; AHR activator: 17; LXRb hcDAF ctr: 1; hcDAF12 conf: 4

What do the screens show for `Cc1ccc(-n2nc3cc(C)c(N)cc3n2)cc1`?
DAX1 inh-1: 3; DAX1 inh-2: 3.9*; hgDAF-12 ag: 11*; hcDAF12 agonist: 15*; ssDAF-12 act: 2.5*; AHR activator: 22; LXRb hcDAF ctr: 2; hcDAF12 conf: 16*

How did CCCN(CC(=O)Nc1ccccc1OC)C(=O)c1cc(-c2cccs2)nn1-c1ccccc1 do in these assays?
DAX1 inh-1: -1; DAX1 inh-2: -2; hgDAF-12 ag: 0; hcDAF12 agonist: -2; ssDAF-12 act: -1; AHR activator: 2

How did CC(C)(C)OC(=O)N1CCC2(CC1)Oc1ccc(F)cc1C(=O)C21CC(c2ccccc2)=NO1 (stereo not drawn) do in these assays?
DAX1 inh-1: 1; DAX1 inh-2: 0; hgDAF-12 ag: 1; hcDAF12 agonist: -1; ssDAF-12 act: -1; AHR activator: 0

How did CCCN(Cc1nnc(-c2ccccc2Cl)o1)C(=O)c1cc(S(=O)(=O)N2CCOCC2)ccc1F do in these assays?
DAX1 inh-1: -1; DAX1 inh-2: -2; hgDAF-12 ag: 1; hcDAF12 agonist: -1; ssDAF-12 act: -1; AHR activator: 1

Results for COc1ccc2nc(NC(=O)Cn3cnc4c(=O)n(C)c(=O)n(C)c43)sc2c1 ?
DAX1 inh-1: 0; DAX1 inh-2: -1; hgDAF-12 ag: 0; hcDAF12 agonist: -1; ssDAF-12 act: 0; AHR activator: 14

What do the screens show for `Cc1onc(C(=O)N2CCOCC2)c1[N+](=O)[O-]`?
DAX1 inh-1: 2; DAX1 inh-2: -1; hgDAF-12 ag: -5; hcDAF12 agonist: 7.2*; ssDAF-12 act: -1; AHR activator: 2; LXRb hcDAF ctr: 0; hcDAF12 conf: 1

Results for O=C(c1ccccc1)c1cc2ccccc2oc1=O ?
DAX1 inh-1: 0; DAX1 inh-2: 1; hgDAF-12 ag: 3; hcDAF12 agonist: 6.9*; ssDAF-12 act: 0; AHR activator: 49*; LXRb hcDAF ctr: 0; hcDAF12 conf: 5

Results for c1ccc2nc(-c3nc4ccccc4[nH]3)ccc2c1 ?
DAX1 inh-1: -4; DAX1 inh-2: 1; hgDAF-12 ag: 13*; hcDAF12 agonist: 21*; ssDAF-12 act: 1.1*; AHR activator: 8; LXRb hcDAF ctr: 2; hcDAF12 conf: 21*
